Growth inhibition data for 17 molecules are collected here from PubChem BioAssay (NCI).

Structures are written as SMILES. Where “and” joins values, the source holds several entries; their conditions need not be identical. Identical values can stand only once. The panel holds about 79,000 compounds, 15% with a hit somewhere; the sample as a whole holds those more often. Values without a mark were called inactive. Calls of active or inactive are those of the source. Cut-off read from the data, not from the text of the source: active = growth inhibition above about 70%; inactive = the rest.

Assay [1] in a line: NCI Yeast Anticancer Drug Screen. Data for the rad50 strain (AID 155).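 Note: 0% = growth of vehicle-only cultures of the same strain.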 The following applies: S. cerevisiae rad50 strain growth inhibition; at 50.0 µM; hits give high values. The method in brief: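 Inhibition values express reduced yeast growth in compound-treated cultures relative to vehicle-treated controls.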
The nature of assay [2]: NCI Yeast Anticancer Drug Screen. Data for the mec2-1 strain (AID 157). The following applies: S. cerevisiae mec2-1 strain, at 50.0 µM, hits give high values. The procedure, abridged:
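mec2-1 yeast strain, carrying an alteration in DNA damage repair or cell cycle control, was exposed to compounds; growth inhibition was measured relative to vehicle-treated controls.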

Assay [3] in a line: NCI Yeast Anticancer Drug Screen. Data for the sgs1 mgt1 strain (AID 161).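 Note: 0% = growth of cultures given vehicle only.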 The settings on record: S. cerevisiae sgs1 mgt1 strain, at 50.0 µM, hits give high values. The method in brief: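 This yeast growth screen uses a strain with defined DNA-repair lesions; compound-treated growth is compared with vehicle-treated growth.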
Assay [4] is described as follows: NCI Yeast Anticancer Drug Screen. Data for the cln2 rad14 strain (AID 165).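 Note: 0% = growth equal to vehicle treated cultures.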 The following applies: S. cerevisiae cln2 rad14 strain, at 50.0 µM, hits give high values. The procedure, abridged:
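Yeast carrying cln2 and rad14 alterations (cell cycle control and DNA damage repair) were exposed to compounds. Growth inhibition was measured against vehicle-treated controls.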

The nature of assay [5]: NCI Yeast Anticancer Drug Screen. Data for the bub3 strain (AID 167). The settings on record: S. cerevisiae bub3 mutant strain, at 50.0 µM, hits give high values. The method in brief: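 Steps: expose the mutant yeast strain to compound; grow alongside vehicle-treated cultures; measure growth; express inhibition against the vehicle cultures.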
The nature of assay [6]: NCI Yeast Anticancer Drug Screen. Data for the mlh1 rad18 strain (AID 175). The following applies: S. cerevisiae mlh1 rad18 strain growth inhibition; at 50.0 µM; hits give high values. The procedure, abridged:
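Growth inhibition of the yeast strain was measured after compound exposure and expressed relative to vehicle-treated controls. The strain carries defined defects in DNA damage repair.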

With `C=C1CCC2CC1C2(C)C` (configuration not stated) (tested in a mixture with another compound), the growth inhibition in assay [1] was 7.95%; in assay [2], -14.2%; in assay [3] it was -5.7%; in assay [4], -2.7%; in assay [5], 5.85%; in assay [6], -23.9%.

For the molecule `CC(C)C(=O)[O-].CC(C)C(=O)[O-].N.N.N.N.[Co+3].[O-][Cl+3]([O-])([O-])[O-]`, the growth inhibition in assay [1] was -17.1% and -29.1%; in assay [2], 4% and 16.6%; in assay [3], -54% and -56.5%; in assay [4], 9.9% and 23.4%; in assay [5], -6.75% and -12.6%; in assay [6] it was -11.2% and -8.35%.

Regarding `CC(C)Oc1ccccc1OC(=O)N(C)C=O`, the growth inhibition in assay [1] was -15.9%; in assay [2] it was -2.7%; in assay [3], -6.8%; in assay [4], -18%; in assay [5], -17.3%; in assay [6], -15.4%.

As for `CP1CC(Br)C(Br)C1` (configuration not stated), the growth inhibition was 3.6% in assay [1]; -5% in assay [2]; 19.9% in assay [3]; -7.05% in assay [4]; 6.5% in assay [5]; 2.5% in assay [6].

Consider `COc1ccc(CCNC2(C#N)CCCCC2)cc1OC`, for which the growth inhibition is -9.5% in assay [1]; -29.8% in assay [2]; 0.05% in assay [3]; 10.2% in assay [4]; -5.75% in assay [5]; -5.25% in assay [6].

Consider `CC(C)C(NC(=O)CCl)C(=O)O` (configuration not stated), for which the growth inhibition in assay [1] was -9.2%; in assay [2] it was -0.2%; in assay [3], 5.75%; in assay [4] it was -11.4%; in assay [5], -2.55%; in assay [6], 0.3%.

On to `NC1=C(N2CC2)C(=O)C(N)=C(N2CC2)C1=O`, for which the growth inhibition is 9.1% in assay [1]; -21.4% in assay [2]; -8.4% in assay [3]; 7.9% in assay [4]; -25.6% in assay [5]; -12.7% in assay [6].

Take `C1CC[N-]CC1.CC(=N\O)/C(C)=N/O.CC(=N\O)/C(C)=N/O.C[CH-]C(C)O.[Co+2]`: the growth inhibition in assay [1] was -2%; in assay [2], -7.15%; in assay [3], 36.3%; in assay [4] it was 8.2%; in assay [5], -13.1%; in assay [6] it was 39.9%.

On to `c1ccc(-c2sc3cccc[n+]3c2-c2ccccc2)cc1`, for which the growth inhibition is -5.3% in assay [1]; 0.6% in assay [2]; -14.5% in assay [3]; -10.4% in assay [4]; 13.4% in assay [5]; -3.35% in assay [6].

As to `CCCCCCCCCCCCCCCC[As]1c2ccccc2Nc2ccccc21`, the growth inhibition is 4.4% in assay [1]; 16.7% in assay [2]; 7.05% in assay [3]; 81.3% (active) in assay [4]; 7.45% in assay [5]; 28.5% in assay [6].

Consider `[C-]#[O+].[C-]#[O+].[C-]#[O+].[C-]#[O+].[C-]#[O+].[C-]#[O+].[C-]#[O+].[C-]#[O+].[C-]#[O+].[C-]#[O+].[Mn].[Mn]`, for which the growth inhibition in assay [1] is -21.1%; in assay [2], -12.6%; in assay [3], -15.2%; in assay [4], -71.6%; in assay [5] it was 4.45%; in assay [6], -25.9%.

Regarding `NC(CCOCCP(=O)(O)O)C(=O)O` (configuration not stated), the growth inhibition is -51.3% in assay [1]; -36.4% in assay [2]; -44% in assay [3]; -8% in assay [4]; -15.3% in assay [5]; -40.1% in assay [6].

Turning to `O=[As](O)(c1cccc(Cl)c1)C1CCCCC1O` (configuration not stated), the growth inhibition in assay [1] is 1.05%; in assay [2], -0.35%; in assay [3] it was 5.3%; in assay [4], -1.95%; in assay [5], 25.2%; in assay [6] it was 34.4%.

Regarding `CC[N+]1(CC)CC[N+](CC)(CC)CC1`, the growth inhibition in assay [1] is 22.9%; in assay [2], -49%; in assay [3], 25.8%; in assay [4] it was -9.05%; in assay [5], -0.9%; in assay [6], 16.4%.

For the molecule `[Mg]=[Se]`, the growth inhibition in assay [1] was 16.6%; in assay [2], 3.15%; in assay [3], 14.4%; in assay [4], -6.5%; in assay [5], 6%; in assay [6] it was 38.8%.

For the molecule `N#CCCCBr`, the growth inhibition in assay [1] is -2.7%; in assay [2], -15.8%; in assay [3], 7.2%; in assay [4] it was -13.8%; in assay [5], -2%; in assay [6] it was 11.8%.

For the molecule `O=C(COc1ccc(Cl)c(Cl)c1)Nc1ccc[n+](Cc2ccc(Cl)c(S(=O)(=O)F)c2)c1`, the growth inhibition was 98.2% (active) in assay [1]; 90.7% (active) in assay [2]; 95.3% (active) in assay [3]; 79.3% (active) in assay [4]; 78.2% (active) in assay [5]; 98.5% (active) in assay [6].
